TROY signal inh: inhibitors of TROY-driven NF-kB signaling, primary screen, Q293 LMP1-TROYcd cells, NF-kB luciferase, uHTS; Q293 LMP1-TROYcd NF-kB luciferase reporter, 4 h; inhibition, % at 10 µM; hit rate 0.98% among 360,000;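 active means compounds whose plate-normalised and pattern-corrected inhibition of the luciferase reporter signal at the single screening dose is 50% or more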
HIF-2a inh: HIF-2a reporter inhibitors, primary screen, luminescence, 786-0 RCC cells; 786-0 RCC cells HIF-2a reporter, luciferase luminescence, overnight; inhibition, % at 18.8 µM; hit rate 0.72% among 360,000;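 active means inhibition of the luminescence signal of 40% or more relative to plate controls, in a single-dose primary screen at 18.75 µM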
TWEAK-Fn14 inh: inhibitors of TWEAK-Fn14 signaling, primary screen, luciferase reporter cells, uHTS. TWEAK-stimulated Fn14 reporter cells, luciferase luminescence, 8 h. inhibition, % at 10 µM. hit rate 2% among 360,000. AID 1159606, 2016; in the data active means inhibition above about 50%
Peg3 promoter: Peg3 promoter-driven luciferase inhibitors, primary screen, cell-based, HeLa, luciferase luminescence; HeLa PEG-Prom luciferase reporter, overnight; inhibition, % at 20 µM; hit rate 1.7% among 360,000;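 active means inhibition of at least 50% at 20 µM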
KKLEB tox: cytotoxicity in KKLEB CF airway cells, primary screen, cytotoxicity control for CF NF-kB inhibitor project, cell-based, uHTS, fluorescence assay plates | KKLEB CF airway cells viability, ATPlite luminescence, overnight; stronger effect = lower value; cells stimulated with P. aeruginosa culture filtrate | activity change (cytotoxicity), % at 5 µM | hit rate 0.36% among 360,000 | AID 602141, 2011;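 active means corrected activity change at or below -50% at 5 µM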
CF NFkB inh: inhibitors of PAF-induced NF-kB signaling, primary screen, cell-based, GFP fluorescence, uHTS. hit rate 0.86% among 360,000. KKLEB NF-kB-GFP reporter, GFP fluorescence overnight. inhibition, % at 5 µM;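 active means at least 50% inhibition at 5 µM, scaled per plate between neutral and stimulator controls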;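 further: PAF is a Pseudomonas aeruginosa culture filtrate used as stimulus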
Hits are given with their value; i = inactive; nt = not tested or not shown. The list is not random: actives were taken first. Their share in the collection is about 4%.

SMILES | TROY signal inh | HIF-2a inh | TWEAK-Fn14 inh | Peg3 promoter | KKLEB tox | CF NFkB inh
COC(=O)[C@@]12C[C@@H](CC(=O)N3CCC(c4ccccc4)CC3)C(=O)N(Cc3ccco3)C1=CCC(C)(C)C2 | nt | i | nt | nt | nt | nt
Clc1ccc(OCCCNCc2ccccc2)c2ccccc12 | i | i | i | 93 | -53 | i
CCOc1cc(C(=O)OCC(=O)N(C)c2ccccc2)cc(OCC)c1OCC | i | i | i | i | i | i
Cc1ccc(NC(=O)CC2Nc3ccccc3NC2=O)cc1Cl (stereo not given) | nt | i | i | i | -51.8 | i
Cc1ccc(Cl)cc1N1CCN(C(=O)C2CCN(S(=O)(=O)c3c(C)nn(C)c3C)CC2)CC1 | i | i | i | 51 | i | i
COc1ccc(NC(=O)c2cc3c([nH]c4ccccc43)c(C)n2)cc1 | i | i | i | i | i | i
CCc1cc(CNC(=O)C2CCC(=O)N(Cc3ccccc3F)C2)on1 (stereo not given) | i | i | i | i | i | i
Cn1c(SCC(=O)c2ccc(F)cc2)nc2cccnc21 | i | i | 61.3 | i | i | i
Cc1cc(C)c(CSc2ncc(-c3ccc([N+](=O)[O-])cc3)[nH]2)c(C)c1 | 57 | i | i | i | i | i
Cc1cc(C)cc(NC(=O)CCc2nc3sc4c(c3c(=O)[nH]2)CCCC4)c1 | i | i | i | 84.3 | i | i
O=C(Nc1nnc(SCC(=O)N2CCCc3ccccc32)s1)c1ccc2ccccc2c1 | i | i | i | i | -50 | i
CCC(=O)NNC(=O)Cc1c(C)n(C(=O)c2ccc(Cl)cc2)c2ccc(OC)cc12 | i | i | 56 | i | i | i
O=C(CCc1nc(-c2ccccc2Cl)no1)Nc1cccnc1 | i | i | i | i | i | i
CN(C)c1ccc(C(O)Cc2nc3ccccc3n2C)cc1 (stereo not given) | 79.3 | i | 73.8 | i | i | i
CC(=O)C[C@H]1SC[C@@H](C(C)C)N1S(=O)(=O)c1ccc(C)cc1 | nt | i | nt | nt | nt | nt
COc1cccc(N2CC(NS(=O)(=O)c3cccnc3)CC2=O)c1 (stereo not given) | i | i | i | i | i | i
C=CCCN([C@H](CO)Cc1ccccc1)S(=O)(=O)c1ccccc1Br | i | i | i | i | i | i
COc1ccc(C2=Nc3ccccc3N(C(=O)c3ccc4ncccc4c3)C2C(=O)NC(C)(C)C)cc1 (stereo not given) | nt | i | nt | nt | nt | nt
O=C(CCCN1C(=O)/C(=C/c2cccs2)SC1=S)Nc1cccc(O)c1 | i | i | i | 60.9 | i | i
CC(=O)Nc1ccc(/C=C2\Sc3ccccc3C2=O)cc1 | i | 50 | i | i | i | i
Cc1ccnc(NC(=O)/C=C/c2ccccc2Cl)c1 | i | i | 64.5 | i | i | i
Cc1ccc(C(C)C)cc1NC(=O)Nc1ccc([N+](=O)[O-])cc1 | 59 | i | 69 | i | i | i
CCOC(=O)C1CCN(C(=O)c2c(C)oc3c2C(=O)c2ccccc2C3=O)CC1 | i | i | i | i | i | 62
CC12CCC(=O)C=C1CCC1C2C(O)CC2(C)C1CCC2(O)C(=O)COC(=O)COCC(=O)O (stereo not given) | i | i | i | i | i | 70.2
COc1ccc(OC)c(CNS(=O)(=O)c2cc(CN3C(=O)c4cccnc4C3=O)ccc2OC)c1 | i | i | i | i | i | i
SMILES | TROY signal inh | HIF-2a inh | TWEAK-Fn14 inh | Peg3 promoter | KKLEB tox | CF NFkB inh
O=CNc1cc(-c2ccc(C(=O)NC3CC3)cc2)cn2c(-c3ccc(F)c(Cl)c3)cnc12 | i | i | i | i | i | i
CC(C)(C)Nc1ncnc2c1cnn2-c1ccccc1 | 51.5 | i | i | i | i | i
C[N+](C)(CCOc1ccccc1)Cc1ccccc1 (tested in a mixture with another compound) | 71 | i | i | i | i | i
Cc1ccc(N2C(=O)N(CC(=O)Nc3ccc([N+](=O)[O-])cc3)C(=O)C2C)cc1 (stereo not given) | i | i | i | i | i | i
CC1Cc2ccccc2N1C(=O)COC(=O)c1c2c(nc3ccccc13)CCCCC2 (stereo not given) | i | i | i | 51 | i | i
CCN1CCN(c2ccc(NC(=O)c3ccc(Br)o3)cc2)CC1 | i | i | i | i | i | i
CC(C)c1cn(CC[C@@H]2CC[C@@H](NC(=O)C3CCCCC3)[C@@H](CO)O2)nn1 | nt | i | nt | nt | nt | nt
CN1C[C@@H]2[C@@H]3C(=O)N(C)C(=O)[C@@H]3[C@](C)(C1=O)N2C(=O)c1ccc(C(F)(F)F)cc1 | i | i | i | i | i | i
CCCc1nc2ccc(NC(=O)c3cccs3)cc2c(=O)n1Cc1ccc(Cl)cc1 | i | i | i | i | i | i
CN[C@@H](CO)C(=O)NC[C@H]1O[C@@H](n2cnc3c(=O)[nH]c(N)nc32)[C@H](O)[C@@H]1O | i | i | i | i | i | i
CC(O)(c1cccnc1)c1nc(-c2cccc(C(F)(F)F)c2)cs1 (stereo not given) | i | i | i | i | i | i
Cc1ccc(S(=O)(=O)c2nc(Nc3ccccc3)sc2Cl)cc1 | 53.9 | i | i | i | i | i
COCC(C)OC(=O)c1c(N)n(CC(C)C)c2nc3ccccc3nc12 (stereo not given) | 58 | i | i | i | i | i
CCOC(=O)C1(C)CCCCN1C(=O)c1ccc(F)c(C)c1 (stereo not given) | i | i | i | i | i | i
COc1ccc(CC(=O)Nc2ccc(-c3noc(-c4ccc(Cl)cc4)n3)cc2)cc1 | i | i | i | 57 | -55 | i
Cc1ccc(S(=O)(=O)N(C)Cc2ccc(C(=O)N/N=C/c3ccc(OC(F)F)cc3OC(F)F)cc2)cc1 | i | i | 60 | i | i | i
Cc1ccc(NC(=O)c2nc[nH]c2C(=O)NCCCCCNC(=O)OC(C)(C)C)cc1 | i | i | i | i | i | i
COCC(C)n1c(C)cc(C(=O)COC(=O)c2oc3ccccc3c2C)c1C (stereo not given) | i | i | i | i | i | i
Cn1nc2c3cc(F)ccc3n(Cc3ccc(F)cc3)cc-2c1=O | i | i | i | i | i | i
Cc1ccc(S(=O)(=O)N2CCN(C(=O)COC(=O)/C=C/c3ccc(OC(F)F)cc3)CC2)cc1 | i | i | i | i | i | i
COc1ccc(C[C@H]2CN3C(=NC[C@H]3Cc3ccccc3)N2CCNC(=O)CCC2CCCCC2)cc1 | i | i | i | 90 | i | i
CSc1nc2ccc(NC(=O)c3ccccn3)cc2s1 | i | i | 72 | i | i | i
COc1ccc(C(C)NCCC(c2ccc(OC(C)C)cc2)c2ccccc2OC)cc1 (stereo not given) | i | i | i | 104 | i | i

Screening results as filed in PubChem.
